{"source": "PubChem BioAssay (EPA / NIEHS)", "note": "Values joined by “and” are separate entries in the source; they are usually repeats but may differ in a detail not shown here. Equal entries are not always repeated. Active and inactive are the calls of the source. The calls were made as follows: active = hit-call score of the fitted dose curve at least 0.9, where 1 is the maximum; inactive = score below 0.9.", "data": [{"read-out": "Macrophage colony-stimulating factor (MCSF), CSF1 (gene 1435)", "experiment": "BSK_LPS_MCSF: BioMAP Diversity Plus: LPS Assay for Macrophage colony-stimulating factor (MCSF) Biomarker Activity (AID 2283083)", "conditions": "primary human HUVEC with PBMC; actives raise or lower the signal", "protocol": "BSK_LPS is a cell-based, multiplexed-readout assay that uses umbilical vein endothelium and peripheral blood mononuclear cells, a human vascular primary cell co-culture, with measurements taken at 24 hours after chemical dosing in a 96-well plate.BSK_LPS_MCSF is an assay component measured in the BSK_LPS assay. It measures M-CSF antibody related to regulation of gene expression using ELISA technology.Data from the assay component BSK_LPS_MCSF was analyzed into 1 assay endpoint. This assay endpoint, BSK_LPS_MCSF, was analyzed with bidirectional fitting relative to DMSO as the negative control and baseline of activity. Using a type of binding reporter, gain or loss-of-signal activity can be used to understand changes in the signaling as they relate to the gene CSF1. Furthermore, this assay endpoint can be referred to as a primary readout, because this assay has produced multiple assay endpoints where this one serves a signaling function. To generalize the intended target to other relatable targets, this assay endpoint is annotated to the cytokine intended target family, where the subfamily is colony stimulating factor.\nThe levels of cell surface (or secreted, indicated by the prefix \"s\") biomarker endpoints were measured by ELISA. Overt cytotoxicity to cells in confluent adherent cultures (all systems other than the BT system) was assessed by measuring total protein levels using sulforhodamine B (SRB) staining in parallel cultures at the time of biomarker measurements, indicated as SRB endpoints. For proliferation assays for adherent cell types, individual cell types are cultured at sub-confluence and relative cell numbers quantified by SRB staining at time points optimized for each system (48 h: 3C and CASM3C systems; 72 h: BT and HDF3CGF systems; 96 h: SAg system). SRB was performed by staining cells with 0.1% SRB after fixation with 10% TCA and reading wells at 560 nm.Viability and proliferation of PBMC (T cells) was quantified by Alamar Blue reduction for the SAg and BT systems. For PBMC viability (referred to as PBMC Cytotoxicity within the assay endpoint names), cells were plated (75,000/well in a 96-well plate) and then chemical samples added for 1 h before addition of activators, SEB and TSST-1 (20 ng/mL final concentration each). Cells were incubated for 90 h. Then, Alamar Blue (20 uL/well) (Invitrogen, Cat DAL1100) was added for 6 h, and the plates were read with a fluorescence microplate reader at 546/580 nm (excitation/emission). For PBMC proliferation, cells were plated and activated as above but incubated for only 16 h prior to addition of Alamar Blue. Plates were read after 6 h.", "values": [{"compound": "CCCCNc1ccc(NCCCC)c2c1C(=O)c1ccccc1C2=O", "outcome": "inactive"}, {"compound": "CO[Si](OC)(OC)c1ccccc1", "outcome": "inactive"}, {"compound": "C=CC(=O)OCC(Br)CBr", "note": "(stereo unspecified)", "AC50": "20 µM (active)"}, {"compound": "O=C(Nc1ccccc1SSc1ccccc1NC(=O)c1ccccc1)c1ccccc1", "AC50": "5.44 µM (active)"}, {"compound": "CC1OC1C1CCC2(C)OC2C1", "note": "(stereo unspecified)", "outcome": "inactive"}, {"compound": "C=CCOCC(O)CCl", "note": "(stereo unspecified)", "outcome": "inactive"}, {"compound": "c1ccc2c(c1)ccc1ncccc12", "outcome": "inactive"}, {"compound": "CCCCCCCCCCCCCCCC[N+](C)(C)CC", "AC50": "2.18 µM (active)"}, {"compound": "c1ccc(-c2ccccn2)nc1", "outcome": "inactive"}, {"compound": "CCCCC/C=C\\C/C=C\\CCCCCCCC(=O)OC", "AC50": "32.5 µM (active)"}, {"compound": "CCCCCCCCc1ccc(Nc2ccc(CCCCCCCC)cc2)cc1", "outcome": "inactive"}, {"compound": "C=C[Si](OC(C)=O)(OC(C)=O)OC(C)=O", "outcome": "inactive"}, {"compound": "COCc1c(C(C)C)nc(C(C)C)c(/C=C/[C@@H](O)C[C@@H](O)CC(=O)O)c1-c1ccc(F)cc1", "outcome": "inactive"}, {"compound": "CCO[Si](CCCN=C=O)(OCC)OCC", "outcome": "inactive"}, {"compound": "C/C=C\\C/C=C/CCCCCCCCOC(C)=O", "AC50": "24.7 µM (active)"}, {"compound": "CN1C(=O)N(C)C(O)C1O", "note": "(stereo unspecified)", "outcome": "inactive"}, {"compound": "O=Nc1ccc(O)cc1", "outcome": "inactive"}, {"compound": "O=C(Cl)c1cc(C(=O)Cl)cc(C(=O)Cl)c1", "AC50": "31.1 µM (active)"}, {"compound": "C=CC=CC=CCCCCC", "outcome": "inactive"}, {"compound": "CC(C)(c1cc(Br)c(OCCO)c(Br)c1)c1cc(Br)c(OCCO)c(Br)c1", "outcome": "inactive"}, {"compound": "CCO[Si](C)(OCC)OCC", "outcome": "inactive"}, {"compound": "S=C(NC1CCCCC1)NC1CCCCC1", "outcome": "inactive"}, {"compound": "CC(C)C(=O)C(C)C", "outcome": "inactive"}, {"compound": "O=c1c2ccccc2oc2ccccc12", "outcome": "inactive"}, {"compound": "O=C(c1ccc(O)cc1)c1ccc(O)cc1O", "outcome": "inactive"}, {"compound": "COc1ccc2nc(N)sc2c1", "outcome": "inactive"}, {"compound": "CCCCC(CC)COCC1CO1", "note": "(stereo unspecified)", "outcome": "inactive"}, {"compound": "C#CC1(O)CC[C@H]2[C@@H]3CCC4=CCCC[C@@H]4[C@H]3CC[C@@]21C", "note": "(stereo partly specified)", "AC50": "29 µM (active)"}, {"compound": "C=CCOc1c(Br)cc(Br)cc1Br", "outcome": "inactive"}, {"compound": "CCOC(=O)c1ccccc1C(=C1C=C(Br)C(=O)C(Br)=C1)c1cc(Br)c(O)c(Br)c1", "AC50": "18.7 µM (active) and 17.4 µM (active)"}, {"compound": "CCCCC(CC)COC(=O)c1ccccc1O", "note": "(stereo unspecified)", "outcome": "inactive"}, {"compound": "Nc1ccc(N)c(Cl)c1", "AC50": "8.8 µM (active) and 15.4 µM (active)"}, {"compound": "N#[N+]c1ccc2c(S(=O)(=O)[O-])cccc2c1O", "outcome": "inactive"}, {"compound": "c1ccc2c(c1)ccc1cc3c(ccc4ccccc43)cc12", "outcome": "inactive"}, {"compound": "O=C1CCCN1CCO", "outcome": "inactive"}, {"compound": "CCOc1nc(F)cc2nc(S(=O)(=O)Nc3c(Cl)cccc3C(=O)OC)nn12", "outcome": "inactive"}]}]}
